Source: PMC5540273 (PLoS ONE, 2017)

Tests used:
Conditions in all cases: concentration: 1 μM, replicates: in singlicate; n = 1
TSSK1B = test system: TSSK1B
TSSK3 = test system: TSSK3
TTK = test system: TTK
TXK = test system: TXK
[1] = test system: TYK2(JH1domain-catalytic)
[2] = test system: TYK2(JH2domain-pseudokinase)
TYRO3 = test system: TYRO3
ULK1 = test system: ULK1
ULK2 = test system: ULK2
ULK3 = test system: ULK3
VEGFR2 = test system: T1, VEGFR2
T1 construct: gene KDR

VPS34 = test system: T2, VPS34
T2 construct: gene PIK3C3

VRK2 = test system: VRK2
WEE1 = test system: WEE1
WEE2 = test system: WEE2
WNK1 = test system: WNK1
WNK2 = test system: WNK2
WNK3 = test system: WNK3
WNK4 = test system: WNK4
YANK1 = test system: T3, YANK1
T3 construct: gene STK32A
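Further: KINOMEscan kinase panel screen.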

Compound | %Inh (TSSK1B) [%] | %Inh (TSSK3) [%] | %Inh (TTK) [%] | %Inh (TXK) [%] | %Inh [1] [%] | %Inh [2] [%] | %Inh (TYRO3) [%] | %Inh (ULK1) [%] | %Inh (ULK2) [%] | %Inh (ULK3) [%] | %Inh (VEGFR2) [%] | %Inh (VPS34) [%] | %Inh (VRK2) [%] | %Inh (WEE1) [%] | %Inh (WEE2) [%] | %Inh (WNK1) [%] | %Inh (WNK2) [%] | %Inh (WNK3) [%] | %Inh (WNK4) [%] | %Inh (YANK1) [%]
COc1ccc(Nc2nccc(N3CCC(NC(=O)C(C)c4ccc(Cl)cc4)C3)n2)cc1 (stereo not drawn) [GSK1379735] | 1 | 24 | 29 | 21 | 28 | 1 | 22 | 9 | 9 | 9 | 0 | 15 | 0 | 16 | 0 | 6 | 31 | 8 | 0 | 69
COc1cccc(CNC(=O)NC2CCN(c3ccnc(Nc4ccc(F)cc4)n3)C2)c1 (stereo not drawn) [GSK1379723] | 1 | 16 | 17 | 100 | 20 | 22 | 17 | 19 | 1 | 4 | 1 | 0 | 0 | 3 | 12 | 6 | 13 | 5 | 7 | 0
Cc1ccc(NC(=O)Nc2ccc(Cl)c(C(F)(F)F)c2)cc1-c1ccc(C(=O)Nc2ccncc2)cc1 [GSK1398470] | 0 | 9 | 32 | 0 | 0 | 0 | 0 | 44 | 0 | 51 | 0 | 0 | 8 | 3 | 10 | 0 | 8 | 0 | 0 | 60
Fc1ccc(-c2nc3n(c2-c2ccncc2)CCS3)cc1 [GI98581] | 0 | 22 | 0 | 0 | 8 | 11 | 0 | 2 | 0 | 0 | 0 | 21 | 0 | 3 | 7 | 0 | 7 | 13 | 2 | 13
Cc1cccc2c(-c3ccncn3)c(-c3ccc(F)cc3)nn12 [GW515532] | 16 | 0 | 14 | 12 | 30 | 24 | 0 | 19 | 0 | 10 | 5 | 30 | 0 | 0 | 0 | 16 | 0 | 22 | 0 | 26
O=C(Nc1n[nH]c2nc(-c3ccco3)c(Br)cc12)C1CCN(Cc2ccccc2)C1.O=C(O)[C@H](O)[C@@H](O)C(=O)O (stereo not drawn) [SB-742034] | 0 | 0 | 4 | 0 | 5 | 0 | 0 | 5 | 19 | 6 | 7 | 0 | 0 | 0 | 8 | 0 | 0 | 0 | 2 | 0
CNC(=O)c1ccc(C)c(-n2c(C)cc(OCc3ccc(F)cc3F)c(Br)c2=O)c1 | 0 | 0 | 0 | 0 | 0 | 0 | 0 | 0 | 0 | 0 | 0 | 0 | 0 | 0 | 0 | 0 | 0 | 0 | 0 | 4
CCn1c(-c2c(N)noc2C)nc2cnccc21 [SB-737856] | 19 | 3 | 0 | 31 | 0 | 21 | 12 | 18 | 7 | 16 | 0 | 0 | 0 | 18 | 11 | 20 | 0 | 17 | 78 | 9
COc1ccc(CSc2nnc(-c3ccc4c(c3)CCO4)o2)cc1 | 0 | 0 | 0 | 0 | 0 | 0 | 0 | 0 | 0 | 0 | 0 | 15 | 0 | 0 | 14 | 0 | 0 | 0 | 0 | 0
CC(=O)c1c(C)c2cnc(Nc3ccn(C)n3)nc2n(C2CCCC2)c1=O | 16 | 0 | 52 | 0 | 0 | 0 | 0 | 0 | 6 | 0 | 0 | 3 | 28 | 0 | 0 | 0 | 0 | 0 | 0 | 0
CCn1c(-c2ccccc2)nc2cnccc21 [SB-733416] | 32 | 14 | 0 | 9 | 24 | 45 | 0 | 20 | 0 | 14 | 0 | 0 | 34 | 8 | 2 | 17 | 0 | 26 | 19 | 0
CNc1cc(-c2ccc3c(N)n[nH]c3c2)nc(N)n1 [GSK2224810] | 0 | 31 | 0 | 0 | 7 | 43 | 0 | 36 | 17 | 5 | 25 | 0 | 0 | 1 | 5 | 0 | 0 | 19 | 88 | 36
COc1cccc(NC(=O)Nc2ccc(C)c(-c3ccc(C(=O)Nc4ccncc4)cc3)c2)c1 [GSK1398474] | 0 | 6 | 13 | 0 | 0 | 0 | 0 | 6 | 0 | 0 | 6 | 0 | 0 | 11 | 4 | 0 | 0 | 28 | 0 | 18
CC(=O)c1cccc(NC(=O)NC2CCN(c3ccnc(Nc4ccc(F)cc4)n3)C2)c1 (stereo not drawn) [GSK1379710] | 39 | 32 | 23 | 16 | 26 | 22 | 0 | 2 | 4 | 10 | 8 | 10 | 19 | 19 | 10 | 10 | 0 | 49 | 22 | 12
Nc1nccc(-c2c(-c3ccc(F)cc3)ncn2C2CCN(Cc3ccccc3)CC2)n1 [SB-219980] | 0 | 0 | 0 | 0 | 7 | 49 | 15 | 31 | 0 | 22 | 1 | 0 | 0 | 0 | 0 | 7 | 12 | 0 | 0 | 28
FC(F)(F)c1ccccc1-c1cc(-c2c[nH]nc2-c2ccccn2)ccn1 [GW679396] | 1 | 4 | 0 | 0 | 0 | 0 | 13 | 0 | 0 | 0 | 1 | 0 | 0 | 4 | 5 | 0 | 0 | 13 | 11 | 3
CN1c2ccc(-c3ccc(C(N)=O)cc3)cc2-c2[nH]ncc2S1(=O)=O | 0 | 0 | 5 | 0 | 45 | 83 | 0 | 0 | 9 | 6 | 21 | 0 | 3 | 14 | 0 | 6 | 0 | 4 | 0 | 0
O=c1cc(N2CCOCC2)nc2n(Cc3cccc(Cl)c3Cl)c3ccccc3n12 [GSK2299009] | 10 | 20 | 8 | 0 | 0 | 0 | 0 | 18 | 0 | 2 | 7 | 96.7 | 0 | 28 | 17 | 6 | 42 | 5 | 0 | 22
Cc1nccc(-c2c(-c3ccc(F)cc3)ncn2CCCN2CCOCC2)n1.Cl [SB-282975] | 3 | 43 | 0 | 31 | 42 | 28 | 14 | 9 | 26 | 20 | 0 | 0 | 0 | 9 | 16 | 12 | 6 | 2 | 0 | 0
CC(C)c1ccc(O)cc1Nc1ccnc2ccc(C(F)(F)F)cc12 [GW482059] | 0 | 3 | 2 | 19 | 23 | 0 | 0 | 20 | 0 | 8 | 0 | 15 | 0 | 0 | 5 | 1 | 0 | 0 | 0 | 0
Fc1ccc(-c2nc[nH]c2-c2ccncc2)cc1 [SB-217360] | 0 | 0 | 0 | 0 | 2 | 22 | 0 | 20 | 27 | 16 | 0 | 26 | 19 | 4 | 0 | 11 | 0 | 9 | 2 | 7
